PubChem BioAssay (NCI)
This is part of a sample that, as a whole, favours compounds with a hit. Of some 79,000 tested, about 15% had one in any assay. Cut-off read from the data, not from the text of the source: active = growth inhibition above about 70%; inactive = the rest.

Key:
[1] = NCI Yeast Anticancer Drug Screen. Data for the rad50 strain (AID 155);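 note: 0% = growth of vehicle-only cultures of the same strain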; settings: S. cerevisiae rad50 strain growth inhibition; at 50.0 µM; hits give high values
Procedure, shortened: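 Relative growth inhibition (compound vs vehicle) was measured in yeast with a defined repair-gene alteration.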

[2] = NCI Yeast Anticancer Drug Screen. Data for the mec2-1 strain (AID 157); settings: S. cerevisiae mec2-1 strain, at 50.0 µM, hits give high values
Procedure, shortened: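 Using mec2-1 yeast: add compound, measure growth, express inhibition versus vehicle-treated cultures.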

[3] = NCI Yeast Anticancer Drug Screen. Data for the sgs1 mgt1 strain (AID 161);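 note: 0% = growth of cultures given vehicle only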; settings: S. cerevisiae sgs1 mgt1 strain, at 50.0 µM, hits give high values
Procedure, shortened: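 This yeast growth screen uses a strain with defined DNA-repair lesions; compound-treated growth is compared with vehicle-treated growth.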

[4] = NCI Yeast Anticancer Drug Screen. Data for the cln2 rad14 strain (AID 165);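 note: 0% = growth equal to vehicle treated cultures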; settings: S. cerevisiae cln2 rad14 strain, at 50.0 µM, hits give high values
Procedure, shortened: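 Yeast strain cln2 rad14, bearing defects in cell cycle control and DNA repair, serves as the test system; values reflect growth inhibition compared with vehicle.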

[5] = NCI Yeast Anticancer Drug Screen. Data for the bub3 strain (AID 167); settings: S. cerevisiae bub3 mutant strain, at 50.0 µM, hits give high values
Procedure, shortened: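 Screening used yeast with an engineered genetic alteration affecting cell cycle control. Compound-exposed cultures were compared with vehicle cultures, and reduced growth was taken as inhibition.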

[6] = NCI Yeast Anticancer Drug Screen. Data for the mlh1 rad18 strain (AID 175); settings: S. cerevisiae mlh1 rad18 strain growth inhibition; at 50.0 µM; hits give high values
Procedure, shortened: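 Steps: expose repair-defective yeast to compound; measure growth; express inhibition against vehicle-treated controls.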

Measured: growth inhibition

CCN(CC)CCNC(=O)Nc1ccc(OC)cc1
inactive: [1] 2.15% | [2] 24% | [3] 13.8% | [4] -0.05% | [5] 32.8% | [6] 7.65%

COc1cc(Nc2cnc3cc(N)ccc3n2)cc(OC)c1OC
inactive: [1] -16.8% | [2] -33.8% | [3] -31.2% | [4] -16.2% | [5] -9.65% | [6] -45.5%

O=C1OC(c2ccccc2)=N/C1=C/N1CCCC1C(=O)O (configuration not stated)
inactive: [1] -1% | [2] 5.6% | [3] 15.9% | [4] 10.1% | [5] -4.4% | [6] -6.3%

FC(F)(F)c1ccc(C2ON=C(c3ccccc3)N2C23CC4CC(CC(C4)C2)C3)cc1 (configuration not stated)
inactive: [1] 17.1% | [2] 4.1% | [3] 25.1% | [4] -0.4% | [5] -7.5% | [6] 1.25%

CCOC(CN(C(C)C)C(C)C)OCC
inactive: [1] -16.4% | [2] -16.8% | [3] 8% | [4] 13.8% | [5] -16.6% | [6] 14.9%

CC(=O)N/C(=C\c1ccccc1)C(N)=O
inactive: [1] 9.9% | [2] 12.9% | [3] 1.2% | [4] 0.6% | [5] 36% | [6] 1.55%

CC(=O)Nc1ccc(S(=O)(=O)/C(=C/c2ccc(-c3ccc(Br)cc3)o2)c2ccc([N+](=O)[O-])o2)cc1
inactive: [1] 30% | [2] -7.45% | [3] -12.2% | [4] 13.7% | [5] 1.1% | [6] -8.05%

COc1cc2c(cc1OC)NC(C)=CC(C)=N2
inactive: [1] -14.3% | [2] 5.1% | [3] 0.3% | [4] 25.2% | [5] 25.7% | [6] 15.9%

Cc1cccc2c(NCCC[N+](C)(C)[O-])c3c([N+](=O)[O-])ccc(C)c3nc12
inactive: [1] 54.1% | [2] -14.3% | [3] 43.8% | [4] 2.8% | [5] -3.1% | [6] 43%

COc1cccc(/C=C2\S/C(=N/Nc3nc(C)c(C)s3)NC2=O)c1O
inactive: [1] 7.7% | [2] 16.3% | [3] 20.8% | [4] 18% | [5] -8.65% | [6] 2.2%

C=CCN1C(=O)C(c2ccccc2)(c2ccccc2)NC1=S
inactive: [1] 1.7% | [2] -32.9% | [3] -32.1% | [4] -20.1% | [5] -30.6% | [6] -41.1%

C/C(=N\Nc1ccc([N+](=O)[O-])cn1)c1ccccn1
inactive: [1] 31.2% | [2] -10.2% | [3] 25.4% | [4] 5.6% | [5] 12.2% | [6] -1.3%

CC(C(=O)c1ccncc1)c1ccccn1 (configuration not stated)
inactive: [1] 1.85% | [2] 6.65% | [3] -25.4% | [4] -18.9% | [5] -12.9% | [6] 3.5%

Oc1ccc2ccccc2c1C=NCc1c(O)ccc2ccccc12
inactive: [1] 3.5% | [2] -1.7% | [3] -11.2% | [4] -39.2% | [5] -43.6% | [6] 8.75%

N#CC(CCc1ccccc1[N+](=O)[O-])(CCc1ccccc1[N+](=O)[O-])C(N)=O
inactive: [1] 19.3% | [2] 5.55% | [3] 24.4% | [4] -18.4% | [5] 16.6% | [6] 39.1%

C=CCOC(=O)C(C#N)C(C)CC(=O)OCC (configuration not stated)
inactive: [1] -5.65% | [2] -1.15% | [3] -22.9% | [4] -0.35% | [5] 5.25% | [6] -5.55%

O=C(c1ccc2ccccc2c1)C(Cl)C(Cl)c1ccccc1 (configuration not stated)
inactive: [1] -13.2% | [2] 10.8% | [3] -1.55% | [4] -15.8% | [5] 53.1% | [6] -6.15%

COC1N(c2ccccc2)CCN1c1ccccc1
inactive: [1] 3.05% | [2] 6.1% | [3] -23.2% | [4] 4.75% | [5] 5.55% | [6] 8.3%

CC(/C=C/c1ccccc1)=N\O
inactive: [1] 9.4% | [2] 7.2% | [3] -1.4% | [4] 28.8% | [5] 3.45% | [6] 1.95%

C=C(C)C1CC=C(/C=N/O)CC1 (configuration not stated)
inactive: [1] -4.6% | [2] 4% | [3] 5.65% | [4] -13.7% | [5] 8.1% | [6] 2.8%

O=S(=O)(Cl)C1c2ccccc2-c2ccccc21
inactive: [1] 22.4% | [2] 20.1% | [3] 12.5% | [4] 15.7% | [5] 23.2% | [6] 23.4%

Cc1ccc(S(=O)(=O)OCCNc2ccc([N+](=O)[O-])cc2[N+](=O)[O-])cc1
inactive: [1] 2% | [2] 6.8% | [3] 6.45% | [4] 11.8% | [5] 2.9% | [6] 7.85%

O=C(O)c1ccc([N+](=O)[O-])cc1N(c1ccccc1)c1ccccc1
inactive: [1] 27.6% | [2] 29.9% | [3] 40.1% | [4] 22.2% | [5] 29.3% | [6] 54%

CCCCC(SC(CC)(CC)C(N)=O)C(N)=O (configuration not stated)
inactive: [1] 8% | [2] -6.5% | [3] 6.55% | [4] -28.9% | [5] 8.7% | [6] -5.6%

CCCN(CCC)S(=O)(=O)c1ccc(NC(=O)Oc2ccc([N+](=O)[O-])cc2)cc1
inactive: [1] 42.5% | [2] 18.1% | [3] 33.5% | [4] 29.9% | [5] 5.85% | [6] 34.4%

O=C(O)C(=O)c1ccc(O)cc1O
inactive: [1] -1.6% | [2] 2.6% | [3] -8.15% | [4] -35.9% | [5] 1.85% | [6] 14.9%

NS(=O)(=O)N1CN(S(N)(=O)=O)CN(S(N)(=O)=O)C1
inactive: [1] -3.4% | [2] 4.1% | [3] 2.65% | [4] -18.6% | [5] 9.75% | [6] 13.4%

Brc1cc2c(cc1C=NC1CCCCC1)OCO2
inactive: [1] 25.6% | [2] 22.8% | [3] -4.05% | [4] 6.8% | [5] 18.8% | [6] 43.7%

c1cn(C23C4C5C6C4C2C6C53)cn1 (configuration not stated)
inactive: [1] 2.65% | [2] -11.2% | [3] 2.5% | [4] 18.1% | [5] -6% | [6] 15.9%

CC(O)(c1ccccc1)C1CC1c1ccccc1 (configuration not stated)
inactive: [1] 29.9% | [2] -3.5% | [3] 20.8% | [4] -17.2% | [5] -12.5% | [6] 6.3%

ClCCOC(CCl)OCCCl
inactive: [1] 24.1% | [2] 6.9% | [3] 22.1% | [4] 20.4% | [5] 6.5% | [6] 14.5%

N#CCC1C2CC3C(C2=O)C13 (configuration not stated)
inactive: [1] -0.6% | [2] 5.85% | [3] -2.2% | [4] 22.4% | [5] 4.65% | [6] -39.8%

c1ccc(COC2NCCN2Cc2ccccc2)cc1 (configuration not stated)
inactive: [1] -29.6% | [2] -20.5% | [3] -10.7% | [4] 6.8% | [5] -55.5% | [6] -7.85%

CC(C)NC(=O)Nc1cccc(Cl)c1
inactive: [1] 0.75% | [2] 7.2% | [3] 17.7% | [4] -18.8% | [5] -23.2% | [6] -1%

Nc1cccc(C(F)(F)F)c1N
inactive: [1] -13.6% | [2] -15.4% | [3] -6.7% | [4] -24.4% | [5] -13.6% | [6] 8.3%

CC(=O)CC(=O)CCC(=O)O
inactive: [1] 30.9% | [2] -20.2% | [3] -0.25% | [4] 7.1% | [5] 13.9% | [6] 32.8%

COc1ccc2c(c1)s/c(=N/N)n2CCCS(=O)(=O)O
inactive: [1] 5.5% | [2] -1.75% | [3] 20.9% | [4] 23.1% | [5] 5.4% | [6] 12.2%

CS(C)(=O)=Nc1ccc(F)cc1
inactive: [1] 8.9% | [2] -7.6% | [3] -2.3% | [4] -21.7% | [5] -13.1% | [6] 3.25%

CCC/C=C(/CC)C(=O)OC(=O)/C(=C/CCC)CC
inactive: [1] 23.9% | [2] 2.1% | [3] 13.8% | [4] -7.25% | [5] 32.1% | [6] 13.6%

CN(C)C(CO)(CO)CO
inactive: [1] 15.3% | [2] -7.5% | [3] 3% | [4] -0.75% | [5] 3.3% | [6] 2.3%

CCOC(=O)CCc1ccco1
inactive: [1] 3.15% | [2] -5.7% | [3] -4.45% | [4] 4.15% | [5] 9.1% | [6] 15.2%

CCC1(C(=O)OC)CCc2c(OC)ccc(OC)c2C1=O (configuration not stated)
inactive: [1] -8.65% | [2] -9.35% | [3] 0.1% | [4] 3.25% | [5] -12.9% | [6] -46.8%
